Results on 39 sequences are retold here after the supplement of paper PMC10338343.

± gives the standard deviation.
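Further: 1 nM active piRISC with 0.1 nM target library at 33 °C single turnover.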

For one experiment, the system named is MILI (PIWIL2) piRISC loaded with L1MC piRNA (26 nt). Put plainly: pre-steady-state target cleavage rate (min^-1); guide: L1MC piRNA 5'p-UAACUAAAUACUAUGCAAGCUGUAGG; MIWI and MILI are mouse PIWI proteins and EfPiwi is from a freshwater sponge; tags in brackets are library labels; higher = faster piRNA-guided slicing of the target. To be noted: auxiliary factor: 500 nM mouse GTSF1. The gist of the method:
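The pre-steady-state cleavage rate was derived from a burst-and-steady-state fit of Cleave-'n-Seq data. For these assays, 1 nM active affinity-purified piRISC loaded with a single synthetic guide was mixed with […] a transcribed, DNA-blocked target RNA library in HEPES–potassium acetate buffer at 33 °C, with or without 500 nM GTSF1 partner protein, for 0–8 or 0–960 min. Sequencing counts of uncleaved targets were normalised to depth and to weakly complementary targets, and k3 was capped at 0.0001 min^-1 after three trials were pooled.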
UCCUGGUACAGCUUGCAUAGUAUUUACUUA: the “pre-steady-state target cleavage rate” value came out at 0.103 ± 0.025.

UCCUGGAUGUCGUAGCAUAGUUUUUAGUUA: the “pre-steady-state target cleavage rate” value was 0.00685 ± 0.0041.

For the sequence UCCUGGAUGAGCUUGCAUAGUAUUUAGUCA, the “pre-steady-state target cleavage rate” value turned out to be 0.172 ± 0.015.

Turning to UCCUGGUACUGCUUGCAUAGAAUUUAGUUA, the “pre-steady-state target cleavage rate” value was 0.0381 ± 0.017.

As to UCCUGGUACAGCUAGCAUAGUAUUUUCAAA, the “pre-steady-state target cleavage rate” value turned out to be 0.0662 ± 0.02.

On to UCCUGGUACAGCAAGCAUAGUAUUUUCAAA, for which the “pre-steady-state target cleavage rate” value was determined as 0.0777 ± 0.022.

As for UCCUGGAUGUCCUUGCAUAGUAUUUACUAA, the “pre-steady-state target cleavage rate” value was found to be 0.0464 ± 0.011.

Take UCCUGGAUCAGCUUGCAAAGUAUUUUCAAA: the “pre-steady-state target cleavage rate” value was 0.00923 ± 0.0045.

For the sequence UCCUGGAACAGCUUGGAUACUAUUUAGUUA, the “pre-steady-state target cleavage rate” value was found to be 0.0744 ± 0.017.

UCCUGGUACAGCUUGCAUAGUAUUAUCUUA: the “pre-steady-state target cleavage rate” value is 0.0311 ± 0.014.

Consider UCCUGGAUGUGCUUGCAUAGUAUAAUGUUA, for which the “pre-steady-state target cleavage rate” value worked out at 0.081 ± 0.022.

With UCCUGGAUGUGCUUGCAUUGAAUUUAGUUA, the “pre-steady-state target cleavage rate” value is 0.00465 ± 0.0038.

As to UCCUGGAUCAGCUAGCAUAGUAUUUACUUA, the “pre-steady-state target cleavage rate” value came out at 0.134 ± 0.018.

Turning to UCCUGGAACAGCUUGCAUAGUAAUUACAAA, the “pre-steady-state target cleavage rate” value amounted to 0.0522 ± 0.019.

Consider UCCUGGAUGAGCUACCAUAGUAUUUAGUAA, for which the “pre-steady-state target cleavage rate” value worked out at 0.1 ± 0.018.

As for UCCUGGAUGAGCUACCAUAGUAUUUAGAAA, the “pre-steady-state target cleavage rate” value stood at 0.00557 ± 0.0043.

In the case of UCCUGGAACAGCUUGCUUAGUAUUUACAAA, the “pre-steady-state target cleavage rate” value worked out at 0.105 ± 0.026.

Consider UCCUGGAUGUGCUUGCAUAGUAUUAAGAAA, for which the “pre-steady-state target cleavage rate” value is 0.00586 ± 0.0036.

As for UCCUGGAUGUCGUUGCAUAGUAUAUAGUAA, the “pre-steady-state target cleavage rate” value amounted to 0.0526 ± 0.018.

Take UCCUGGAACAGCUUGCAUAGUAUUUAGUCUA: the “pre-steady-state target cleavage rate” value was determined as 0.055 ± 0.015.

Consider UCCUGCUACAGCUUGCUUAGUAUUUACUUA, for which the “pre-steady-state target cleavage rate” value came to 0.11 ± 0.015.

Regarding UCCUGGUACAGCUAGCAUAGUAUUUACUUA, the “pre-steady-state target cleavage rate” value came out at 0.0934 ± 0.023.

In the case of UCCUGGAUGUCGUUGCCAUAGUAUUUAGUUA, the “pre-steady-state target cleavage rate” value amounted to 0.00586 ± 0.0034.

Turning to UCCUGGAUCAGCAUGCAUAGUAUUUUCAAA, the “pre-steady-state target cleavage rate” value stood at 0.0716 ± 0.018.

On to UCCUGGAACAGCUAGCAUAGUAUUUUCAAA, for which the “pre-steady-state target cleavage rate” value is 0.0419 ± 0.014.

Regarding UCCUGGAACAGCUUGCAUAGUAUUUAGGUA, the “pre-steady-state target cleavage rate” value was 0.0622 ± 0.017.

As for UCCUGGUUCAGCUUGCAUAGUAUUUACUUA, the “pre-steady-state target cleavage rate” value came to 0.0561 ± 0.02.

Take UCCUGGAACACGAUGCAUAGUAUUUAGAAA: the “pre-steady-state target cleavage rate” value stood at 0.072 ± 0.018.

On to UCCUGGAUGUCGAUGGAUAGUAUUUUGUUA, for which the “pre-steady-state target cleavage rate” value was found to be 0.00767 ± 0.0043.

For the sequence UCCUGGAACAGCUUGCAUAGUAUUAUCUAA, the “pre-steady-state target cleavage rate” value is 0.0368 ± 0.012.

Turning to UCCUGGUUGAGCUUGCAUAGUAUUUACAAA, the “pre-steady-state target cleavage rate” value was 0.0198 ± 0.0068.

With UCCUGGAUGUCCUUGCAUAGUAUAUAGAUA, the “pre-steady-state target cleavage rate” value was found to be 0.0132 ± 0.0063.

Turning to UCCUGGAUGUCCUUGCAUAGUUUAUAGUUA, the “pre-steady-state target cleavage rate” value stood at 0.0111 ± 0.006.

On to UCCUGCUACAGCUUGCAAAGUAUUUACUUA, for which the “pre-steady-state target cleavage rate” value is 0.0653 ± 0.0078.

On to UCCUGGAUGAGCUUGCAUUAGUAUUUAGUUA, for which the “pre-steady-state target cleavage rate” value was 0.00494 ± 0.0045.

Still in this experiment, the particulars now being: auxiliary factor: none (no GTSF1).
For UCCUGGAUGUCGAACGUAAGUAUUAUAGUUA, the “pre-steady-state target cleavage rate” value is below 0.0001.

For the sequence UCCUGGAUGUCGAACGUAUGUUUUAGUUA, the “pre-steady-state target cleavage rate” value was below 0.0001.

Consider UCCUGGAUGUCGAACGAAUAGUAUUUAGUUA, for which the “pre-steady-state target cleavage rate” value is below 0.0001.

Turning to UCCUGGAUGUCGAACGUAUGUAUUUACAAA, the “pre-steady-state target cleavage rate” value was below 0.0001.
